Laboratory results taken from PubChem BioAssay (NCI).
This is part of a sample that, as a whole, favours compounds with a hit. Of some 79,000 tested, about 15% had one in any assay. No stated cut-off is given here; in the data, active means growth inhibition above about 70%; inactive means the rest.

Legend:
[1] = NCI Yeast Anticancer Drug Screen. Data for the rad52 strain (AID 147);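 further: 0% = growth of vehicle-treated control cultures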; details: S. cerevisiae rad52 mutant growth inhibition, stronger effect = higher value
Summary of the method: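 Compounds are applied to a genetically defined yeast strain lacking normal DNA damage repair, and inhibition of growth is expressed relative to cultures given vehicle only.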

[2] = NCI Yeast Anticancer Drug Screen. Data for the wt1 strain (AID 149);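 further: 0% = growth of vehicle-treated wt1 cultures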; details: S. cerevisiae wt1 strain (SPY 50644) growth inhibition, stronger effect = higher value
Summary of the method: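 Growth inhibition read against vehicle controls after compound exposure of the wt1 yeast strain.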

[3] = NCI Yeast Anticancer Drug Screen. Data for the rad50EPP+ strain (AID 151);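 further: 0% = growth of vehicle-treated control cultures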; details: S. cerevisiae rad50 mutant strain, stronger effect = higher value
Summary of the method: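 Compounds were applied to the rad50EPP+ yeast strain, which bears a defined DNA repair alteration, and growth inhibition was determined relative to vehicle-treated cultures.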

[4] = NCI Yeast Anticancer Drug Screen. Data for the mgt1 strain (AID 153); details: S. cerevisiae mgt1 mutant growth inhibition, stronger effect = higher value
Summary of the method: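 Strain: mgt1 yeast, one of a set carrying defined DNA damage repair or cell cycle control alterations. Compound-treated growth compared with vehicle.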

[5] = NCI Yeast Anticancer Drug Screen. Data for the rad50 strain (AID 155);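 further: 0% = growth of vehicle-only cultures of the same strain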; details: S. cerevisiae rad50 strain growth inhibition, stronger effect = higher value
Summary of the method: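 Readout: growth inhibition relative to vehicle-treated cultures. Compound exposure was carried out in a genetically defined yeast strain deficient in DNA damage repair.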

[6] = NCI Yeast Anticancer Drug Screen. Data for the mec2-1 strain (AID 157); details: S. cerevisiae mec2-1 strain, stronger effect = higher value
Summary of the method: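 Strain: mec2-1 (DNA repair/cell cycle alteration). Compound exposure, then growth measured; inhibition expressed relative to vehicle.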

[7] = NCI Yeast Anticancer Drug Screen. Data for the rad14 strain (AID 159);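 further: 0% = growth of vehicle-treated control cultures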; details: S. cerevisiae rad14 strain growth inhibition, stronger effect = higher value
Summary of the method: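 Growth inhibition vs vehicle controls; genetically altered yeast strain (DNA damage repair defect) treated with test compounds.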

[8] = NCI Yeast Anticancer Drug Screen. Data for the sgs1 mgt1 strain (AID 161);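 further: 0% = growth of cultures given vehicle only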; details: S. cerevisiae sgs1 mgt1 strain, stronger effect = higher value
Summary of the method: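 Genetically altered yeast, compound exposure, growth inhibition relative to vehicle.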

[9] = NCI Yeast Anticancer Drug Screen. Data for the CLN2oe strain (AID 163);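 further: 0% = growth of vehicle-only control cultures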; details: S. cerevisiae CLN2oe strain, stronger effect = higher value
Summary of the method: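 Growth of a genetically modified yeast strain is measured after compound exposure and compared with cultures given vehicle alone.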

[10] = NCI Yeast Anticancer Drug Screen. Data for the cln2 rad14 strain (AID 165);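 further: 0% = growth equal to vehicle treated cultures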; details: S. cerevisiae cln2 rad14 strain, stronger effect = higher value
Summary of the method: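 Compounds are applied to the cln2 rad14 yeast strain, and growth is then compared with that of vehicle-treated cultures to give inhibition.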

[11] = NCI Yeast Anticancer Drug Screen. Data for the bub3 strain (AID 167); details: S. cerevisiae bub3 mutant strain, stronger effect = higher value
Summary of the method: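 Readout: yeast growth inhibition, expressed relative to vehicle-only wells. The test organism is a mutant strain from a panel with lesions in DNA repair or checkpoint genes.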

[12] = NCI Yeast Anticancer Drug Screen. Data for the wt2 strain (AID 169);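 further: 0% = growth of vehicle-treated yeast cultures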; details: S. cerevisiae wt2 strain growth inhibition, stronger effect = higher value
Summary of the method: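 This strain belongs to a panel of yeast strains with defined genetic alterations in DNA damage repair or cell cycle control. Compounds are applied, and growth inhibition is measured against vehicle-treated cultures.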

[13] = NCI Yeast Anticancer Drug Screen. Data for the mlh1 strain (AID 171);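 further: 0% = growth of vehicle-treated control cultures of the same strain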; details: S. cerevisiae mlh1 strain growth inhibition, stronger effect = higher value
Summary of the method: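 Growth of the mutant yeast strain after compound exposure, expressed as inhibition relative to vehicle-only controls.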

[14] = NCI Yeast Anticancer Drug Screen. Data for the sgs1 strain (AID 173);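 further: 0% = growth of vehicle-only control cultures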; details: S. cerevisiae sgs1 mutant, stronger effect = higher value
Summary of the method: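 Growth of a yeast strain bearing a defined genetic alteration is measured after compound treatment. Inhibition is expressed relative to vehicle-only controls.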

[15] = NCI Yeast Anticancer Drug Screen. Data for the mlh1 rad18 strain (AID 175); details: S. cerevisiae mlh1 rad18 strain growth inhibition, stronger effect = higher value
Summary of the method: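 Read-out is yeast growth inhibition, calculated against vehicle-only controls. The compound was applied to a strain engineered with DNA damage repair alterations.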

[16] = NCI Yeast Anticancer Drug Screen. Data for the rad18 strain (AID 177); details: S. cerevisiae rad18 mutant growth inhibition, stronger effect = higher value
Summary of the method: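 Growth of the mutant yeast strain after compound exposure, normalised to vehicle-only cultures.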

[17] = at 5.0 µM (retest, dose inferred, filed as 0.5)
[18] = at 50.0 µM (retest, dose inferred, filed as 5.0)

Measured: growth inhibition

O=c1[nH]c(-c2ccccc2)nc2c1sc1nc3ccccc3n12
inactive: [1]; at 1.2 µM -15% | [1]; at 3.7 µM -31% | [1]; at 11.0 µM -23% | [1]; at 33.0 µM -15% | [1]; at 100.0 µM -18% | [2]; at 1.2 µM -24% | [2]; at 3.7 µM -25% | [2]; at 11.0 µM -20% | [2]; at 33.0 µM -25% | [2]; at 100.0 µM -17% | [3]; at 1.2 µM -2% | [3]; at 3.7 µM -31% | [3]; at 11.0 µM -36% | [3]; at 33.0 µM -40% | [3]; at 100.0 µM -31% | [4]; at 1.2 µM -20% | [4]; at 3.7 µM -18% | [4]; at 11.0 µM -17% | [4]; at 33.0 µM -8% | [4]; at 100.0 µM -25% | [5]; at 1.2 µM 11% | [5]; at 3.7 µM 5% | [5]; [17] 8% | [5]; at 11.0 µM -8% | [5]; at 33.0 µM -13% | [5]; [18] 56% | [5]; at 50.0 µM 13.4% | [5]; at 100.0 µM -9% | [6]; at 1.2 µM -34% | [6]; at 3.7 µM -23% | [6]; [17] 5% | [6]; at 11.0 µM -30% | [6]; at 33.0 µM -19% | [6]; [18] 9% | [6]; at 50.0 µM -15.2% | [6]; at 100.0 µM -27% | [7]; at 1.2 µM -24% | [7]; at 3.7 µM -22% | [7]; at 11.0 µM -24% | [7]; at 33.0 µM -14% | [7]; at 100.0 µM -11% | [8]; [17] 7% | [8]; [18] 62% | [8]; at 50.0 µM -30.5% | [9]; at 1.2 µM -52% | [9]; at 3.7 µM -72% | [9]; at 11.0 µM -39% | [9]; at 33.0 µM -23% | [9]; at 100.0 µM -20% | [10]; [17] 14% | [10]; [18] 19% | [10]; at 50.0 µM 5.95% | [11]; at 1.2 µM -35% | [11]; at 3.7 µM -45% | [11]; [17] 6% | [11]; at 11.0 µM -43% | [11]; at 33.0 µM -43% | [11]; [18] 7% | [11]; at 50.0 µM -35.5% | [11]; at 100.0 µM -33% | [12]; at 1.2 µM 2% | [12]; at 3.7 µM -6% | [12]; at 11.0 µM -6% | [12]; at 33.0 µM 19% | [12]; at 100.0 µM 5% | [13]; at 1.2 µM -24% | [13]; at 3.7 µM -44% | [13]; at 11.0 µM -47% | [13]; at 33.0 µM -28% | [13]; at 100.0 µM -42% | [14]; at 1.2 µM -47% | [14]; at 3.7 µM -43% | [14]; at 11.0 µM -39% | [14]; at 33.0 µM -38% | [14]; at 100.0 µM -42% | [15]; [17] 4% | [15]; [18] 22% | [15]; at 50.0 µM -23.4% | [16]; at 1.2 µM -35% | [16]; at 3.7 µM -38% | [16]; at 11.0 µM -39% | [16]; at 33.0 µM -38% | [16]; at 100.0 µM -38%
